# According to article PMC7862700, “An all-to-all approach to the identification of sequence-specific readers for epigenetic DNA modifications on cytosine”:
# Assays:
# Experiment in all cases: DAPPL (digital affinity profiling via proximity ligation, sequencing); 10 mM Tris-HCl pH 7.5, 50 mM NaCl, 1 mM DTT, 4% glycerol, room temperature, 30 min; GST-TFs on glutathione beads, 16-mer random dsDNA library, 0.1% formaldehyde crosslink after washing; high values mean tight binding
# [1] = target: T1, FEV (Homo sapiens, UniProt Q99581 1-238); settings: protein: recombinant; tags: N-terminal GST; dsDNA, one strand shown
# T1 sequence: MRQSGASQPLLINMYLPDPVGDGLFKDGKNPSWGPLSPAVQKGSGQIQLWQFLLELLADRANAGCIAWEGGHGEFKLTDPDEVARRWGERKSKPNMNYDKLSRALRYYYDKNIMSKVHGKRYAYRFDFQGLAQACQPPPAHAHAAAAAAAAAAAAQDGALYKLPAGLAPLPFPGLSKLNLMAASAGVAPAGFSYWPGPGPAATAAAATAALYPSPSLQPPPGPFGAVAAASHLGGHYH
# Method in brief: (§1)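 In yeast, human transcription factors were expressed with a GST fusion, then pulled down on glutathione beads and given DNA barcodes. Pooled with a tag-only sample, they were exposed to 200 nmole of a 16-mer random double-stranded DNA library (Tris/NaCl/DTT/glycerol buffer, room temperature, 30 min), washed, crosslinked with 0.1% formaldehyde, proximity-ligated using BsaI/T4 ligase for 1 h at 37 °C, PCR-amplified and read on an Illumina NextSeq500. Each hexamer's frequency of reads for a factor, divided by the matching frequency for the tag-only sample, gives the binding signal.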
# [2] = target: ETV5 (Homo sapiens, UniProt P41161 1-510); settings: protein: recombinant; tags: N-terminal GST; dsDNA, one strand shown
# Method in brief: as §1
# [3] = target: HSF1 (Homo sapiens, UniProt Q00613 1-529); settings: protein: recombinant; tags: N-terminal GST; chain copies: 3; dsDNA, one strand shown
# Method in brief: as §1
# [4] = target: T2, SPIC (Homo sapiens, UniProt Q8N5J4 1-248); settings: protein: recombinant; tags: N-terminal GST; dsDNA, one strand shown
# T2 sequence: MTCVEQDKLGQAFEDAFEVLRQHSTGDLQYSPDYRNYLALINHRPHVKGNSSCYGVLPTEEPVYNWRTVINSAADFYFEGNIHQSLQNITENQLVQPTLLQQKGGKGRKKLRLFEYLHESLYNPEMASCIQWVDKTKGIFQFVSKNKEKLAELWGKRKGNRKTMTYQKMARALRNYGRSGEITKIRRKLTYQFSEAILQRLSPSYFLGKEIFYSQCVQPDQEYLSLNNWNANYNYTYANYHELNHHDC
# Method in brief: as §1
# [5] = target: ELF4 (Homo sapiens, UniProt Q99607 1-663); settings: protein: recombinant; tags: N-terminal GST; dsDNA, one strand shown
# Method in brief: as §1
# [6] = target: T3, ELK4 (Homo sapiens, UniProt P28324-2 1-405); settings: protein: recombinant; tags: N-terminal GST; dsDNA, one strand shown
# T3 sequence: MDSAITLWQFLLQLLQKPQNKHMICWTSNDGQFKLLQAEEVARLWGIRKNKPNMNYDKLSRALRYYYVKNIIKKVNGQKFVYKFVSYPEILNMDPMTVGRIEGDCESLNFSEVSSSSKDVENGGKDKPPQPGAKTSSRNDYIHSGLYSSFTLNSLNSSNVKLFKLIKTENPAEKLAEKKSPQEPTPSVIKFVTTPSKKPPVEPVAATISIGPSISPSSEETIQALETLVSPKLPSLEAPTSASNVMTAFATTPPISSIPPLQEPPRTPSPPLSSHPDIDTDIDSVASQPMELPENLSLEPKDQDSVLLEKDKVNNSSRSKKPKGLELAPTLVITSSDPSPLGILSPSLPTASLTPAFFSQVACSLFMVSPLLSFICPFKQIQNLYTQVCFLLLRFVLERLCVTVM
# Method in brief: as §1
# [7] = target: T4, ETV2 (Homo sapiens, UniProt O00321 1-342); settings: protein: recombinant; tags: N-terminal GST; dsDNA, one strand shown
# T4 sequence: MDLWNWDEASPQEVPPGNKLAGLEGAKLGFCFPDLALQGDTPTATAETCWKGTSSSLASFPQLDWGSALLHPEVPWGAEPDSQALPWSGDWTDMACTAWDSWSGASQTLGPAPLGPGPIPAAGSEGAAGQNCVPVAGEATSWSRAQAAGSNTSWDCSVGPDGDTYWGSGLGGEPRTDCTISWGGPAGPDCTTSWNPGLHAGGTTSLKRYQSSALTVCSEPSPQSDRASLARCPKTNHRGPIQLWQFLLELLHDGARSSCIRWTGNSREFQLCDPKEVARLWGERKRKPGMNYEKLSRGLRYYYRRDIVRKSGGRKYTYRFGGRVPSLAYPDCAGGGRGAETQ
# Method in brief: as §1
# [8] = target: T5, ELF3 (Homo sapiens, UniProt P78545 1-371); settings: protein: recombinant; tags: N-terminal GST; dsDNA, one strand shown
# T5 sequence: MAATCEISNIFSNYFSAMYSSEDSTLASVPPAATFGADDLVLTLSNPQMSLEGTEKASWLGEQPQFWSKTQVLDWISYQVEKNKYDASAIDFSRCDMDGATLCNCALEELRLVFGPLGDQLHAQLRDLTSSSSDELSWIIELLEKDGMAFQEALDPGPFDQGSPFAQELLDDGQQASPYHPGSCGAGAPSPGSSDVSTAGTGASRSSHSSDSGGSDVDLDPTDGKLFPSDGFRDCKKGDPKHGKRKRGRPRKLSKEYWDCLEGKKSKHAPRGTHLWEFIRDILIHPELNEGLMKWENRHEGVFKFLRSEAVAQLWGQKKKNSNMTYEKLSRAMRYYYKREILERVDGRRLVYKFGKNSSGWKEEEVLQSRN
# Method in brief: as §1
# [9] = target: CRX (Homo sapiens, UniProt O43186 1-299); settings: protein: recombinant; tags: N-terminal GST; dsDNA, one strand shown
# Method in brief: as §1
# [10] = target: ETV1 (Homo sapiens, UniProt P50549 1-477); settings: protein: recombinant; tags: N-terminal GST; dsDNA, one strand shown
# Method in brief: as §1
# [11] = target: T6, ERF (Homo sapiens, UniProt P50548 1-548); settings: protein: recombinant; tags: N-terminal GST; dsDNA, one strand shown
# T6 sequence: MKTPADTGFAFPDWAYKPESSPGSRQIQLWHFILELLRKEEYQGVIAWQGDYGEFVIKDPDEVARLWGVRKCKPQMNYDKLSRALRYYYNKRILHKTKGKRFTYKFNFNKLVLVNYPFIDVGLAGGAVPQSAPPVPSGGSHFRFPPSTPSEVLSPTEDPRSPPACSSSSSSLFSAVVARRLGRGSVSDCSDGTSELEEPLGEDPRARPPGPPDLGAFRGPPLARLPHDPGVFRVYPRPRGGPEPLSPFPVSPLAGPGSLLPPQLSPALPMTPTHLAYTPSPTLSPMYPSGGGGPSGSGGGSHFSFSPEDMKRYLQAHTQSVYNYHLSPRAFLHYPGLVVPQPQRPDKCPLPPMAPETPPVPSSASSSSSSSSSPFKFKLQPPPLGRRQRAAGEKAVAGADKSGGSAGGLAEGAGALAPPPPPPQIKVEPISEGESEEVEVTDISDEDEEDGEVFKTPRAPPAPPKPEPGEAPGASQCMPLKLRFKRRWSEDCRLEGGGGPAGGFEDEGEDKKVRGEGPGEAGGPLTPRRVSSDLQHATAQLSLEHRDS
# Method in brief: as §1
# [12] = target: T7, ETV3L (Homo sapiens, UniProt Q6ZN32 1-361); settings: protein: recombinant; tags: N-terminal GST; dsDNA, one strand shown
# T7 sequence: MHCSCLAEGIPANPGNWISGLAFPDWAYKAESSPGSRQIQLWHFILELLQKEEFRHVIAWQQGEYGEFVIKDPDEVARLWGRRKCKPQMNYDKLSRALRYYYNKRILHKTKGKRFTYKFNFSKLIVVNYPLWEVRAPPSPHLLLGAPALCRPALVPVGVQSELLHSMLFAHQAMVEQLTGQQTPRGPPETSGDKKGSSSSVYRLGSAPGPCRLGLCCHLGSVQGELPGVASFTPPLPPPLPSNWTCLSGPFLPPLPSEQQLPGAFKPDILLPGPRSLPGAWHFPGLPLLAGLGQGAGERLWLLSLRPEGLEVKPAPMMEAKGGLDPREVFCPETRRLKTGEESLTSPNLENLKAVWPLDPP
# Method in brief: as §1
# [13] = target: T8, ETS2 (Homo sapiens, UniProt P15036 1-469); settings: protein: recombinant; tags: N-terminal GST; dsDNA, one strand shown
# T8 sequence: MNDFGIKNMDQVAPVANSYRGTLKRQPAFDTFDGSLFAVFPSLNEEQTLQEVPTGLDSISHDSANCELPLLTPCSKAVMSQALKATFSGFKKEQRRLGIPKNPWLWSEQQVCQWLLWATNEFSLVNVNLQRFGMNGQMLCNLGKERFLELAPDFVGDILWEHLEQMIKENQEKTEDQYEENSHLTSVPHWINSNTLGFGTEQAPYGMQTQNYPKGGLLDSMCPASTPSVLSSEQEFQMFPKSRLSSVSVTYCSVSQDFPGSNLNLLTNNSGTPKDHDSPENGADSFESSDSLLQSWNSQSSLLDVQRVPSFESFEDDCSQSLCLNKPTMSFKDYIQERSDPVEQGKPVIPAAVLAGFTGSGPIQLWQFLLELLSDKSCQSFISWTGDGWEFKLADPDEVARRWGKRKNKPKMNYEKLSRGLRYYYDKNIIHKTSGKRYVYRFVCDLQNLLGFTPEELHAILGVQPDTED
# Method in brief: as §1
# [14] = target: T9, SPDEF (Homo sapiens, UniProt O95238 1-335); settings: protein: recombinant; tags: N-terminal GST; dsDNA, one strand shown
# T9 sequence: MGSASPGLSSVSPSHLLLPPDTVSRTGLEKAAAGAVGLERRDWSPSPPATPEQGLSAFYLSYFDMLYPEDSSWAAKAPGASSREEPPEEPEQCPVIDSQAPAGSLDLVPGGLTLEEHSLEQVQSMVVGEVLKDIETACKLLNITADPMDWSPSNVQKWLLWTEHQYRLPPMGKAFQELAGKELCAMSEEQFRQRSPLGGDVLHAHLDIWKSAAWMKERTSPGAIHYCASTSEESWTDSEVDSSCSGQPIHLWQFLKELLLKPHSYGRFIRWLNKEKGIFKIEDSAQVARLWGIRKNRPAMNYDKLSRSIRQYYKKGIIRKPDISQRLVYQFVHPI
# Method in brief: as §1
# [15] = target: T10, ETV7 (Homo sapiens, UniProt Q9Y603 1-341); settings: protein: recombinant; tags: N-terminal GST; dsDNA, one strand shown
# T10 sequence: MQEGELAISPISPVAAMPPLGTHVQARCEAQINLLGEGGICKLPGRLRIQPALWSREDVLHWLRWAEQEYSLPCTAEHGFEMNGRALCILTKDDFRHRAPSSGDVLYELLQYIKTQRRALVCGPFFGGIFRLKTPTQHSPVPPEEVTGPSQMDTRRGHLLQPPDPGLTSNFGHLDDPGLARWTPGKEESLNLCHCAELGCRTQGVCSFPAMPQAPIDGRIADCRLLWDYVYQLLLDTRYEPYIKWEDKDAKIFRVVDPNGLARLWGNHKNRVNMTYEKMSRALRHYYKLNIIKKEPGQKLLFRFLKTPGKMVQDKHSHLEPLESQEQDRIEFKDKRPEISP
# Method in brief: as §1
# [16] = target: T11, ELF5 (Homo sapiens, UniProt Q9UKW6-2 1-255); settings: protein: recombinant; tags: N-terminal GST; dsDNA, one strand shown
# T11 sequence: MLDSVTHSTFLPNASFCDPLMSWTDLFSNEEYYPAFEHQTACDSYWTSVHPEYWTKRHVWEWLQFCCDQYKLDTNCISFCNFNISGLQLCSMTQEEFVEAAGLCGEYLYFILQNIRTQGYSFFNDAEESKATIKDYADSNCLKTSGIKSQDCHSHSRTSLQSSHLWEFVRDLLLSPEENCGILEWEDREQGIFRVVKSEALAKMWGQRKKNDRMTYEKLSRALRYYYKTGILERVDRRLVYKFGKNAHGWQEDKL
# Method in brief: as §1
# [17] = target: T12, ETV3 (Homo sapiens, UniProt P41162-2 1-143); settings: protein: recombinant; tags: N-terminal GST; dsDNA, one strand shown
# T12 sequence: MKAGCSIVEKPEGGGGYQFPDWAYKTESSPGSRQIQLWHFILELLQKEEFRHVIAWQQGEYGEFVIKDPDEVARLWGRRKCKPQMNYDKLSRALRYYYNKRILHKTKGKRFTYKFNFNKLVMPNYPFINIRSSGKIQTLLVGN
# Method in brief: as §1
# [18] = target: ETV6 (Homo sapiens, UniProt P41212 1-452); settings: protein: recombinant; tags: N-terminal GST; dsDNA, one strand shown
# Method in brief: as §1
# ELF4, sequence (Q99607 whole entry): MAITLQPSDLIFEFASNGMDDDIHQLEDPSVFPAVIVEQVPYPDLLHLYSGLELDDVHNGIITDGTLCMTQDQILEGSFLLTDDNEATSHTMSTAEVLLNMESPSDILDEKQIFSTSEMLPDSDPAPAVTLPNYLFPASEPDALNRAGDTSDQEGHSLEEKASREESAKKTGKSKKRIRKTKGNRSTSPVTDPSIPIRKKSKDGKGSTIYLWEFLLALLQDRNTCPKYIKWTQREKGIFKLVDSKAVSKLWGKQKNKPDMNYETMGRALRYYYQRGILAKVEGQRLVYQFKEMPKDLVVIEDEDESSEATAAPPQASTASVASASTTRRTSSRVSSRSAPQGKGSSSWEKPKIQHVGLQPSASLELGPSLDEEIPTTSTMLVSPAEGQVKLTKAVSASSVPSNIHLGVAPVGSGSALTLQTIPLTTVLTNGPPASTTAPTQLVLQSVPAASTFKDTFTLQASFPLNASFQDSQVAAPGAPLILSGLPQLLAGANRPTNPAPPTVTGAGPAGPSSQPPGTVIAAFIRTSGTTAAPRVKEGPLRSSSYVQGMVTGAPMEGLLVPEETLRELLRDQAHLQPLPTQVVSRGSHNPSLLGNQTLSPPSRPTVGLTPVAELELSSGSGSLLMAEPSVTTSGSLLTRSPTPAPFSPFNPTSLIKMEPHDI
# ETV5, sequence (P41161 whole entry): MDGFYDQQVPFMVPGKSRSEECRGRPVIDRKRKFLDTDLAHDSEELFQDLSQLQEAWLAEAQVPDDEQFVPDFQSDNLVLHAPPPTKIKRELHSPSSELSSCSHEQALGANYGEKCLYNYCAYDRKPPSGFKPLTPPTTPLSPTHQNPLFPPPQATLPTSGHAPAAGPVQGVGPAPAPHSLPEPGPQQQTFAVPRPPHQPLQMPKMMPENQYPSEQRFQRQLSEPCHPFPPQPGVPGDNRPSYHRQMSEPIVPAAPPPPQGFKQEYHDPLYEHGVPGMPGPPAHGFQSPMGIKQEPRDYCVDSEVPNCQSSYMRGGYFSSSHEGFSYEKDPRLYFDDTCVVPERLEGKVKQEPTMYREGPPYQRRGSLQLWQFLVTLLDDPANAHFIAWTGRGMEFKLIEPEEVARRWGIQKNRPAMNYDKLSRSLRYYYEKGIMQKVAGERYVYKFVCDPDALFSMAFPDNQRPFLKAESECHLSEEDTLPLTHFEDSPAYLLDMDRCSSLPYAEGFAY
# HSF1, sequence (Q00613 whole entry): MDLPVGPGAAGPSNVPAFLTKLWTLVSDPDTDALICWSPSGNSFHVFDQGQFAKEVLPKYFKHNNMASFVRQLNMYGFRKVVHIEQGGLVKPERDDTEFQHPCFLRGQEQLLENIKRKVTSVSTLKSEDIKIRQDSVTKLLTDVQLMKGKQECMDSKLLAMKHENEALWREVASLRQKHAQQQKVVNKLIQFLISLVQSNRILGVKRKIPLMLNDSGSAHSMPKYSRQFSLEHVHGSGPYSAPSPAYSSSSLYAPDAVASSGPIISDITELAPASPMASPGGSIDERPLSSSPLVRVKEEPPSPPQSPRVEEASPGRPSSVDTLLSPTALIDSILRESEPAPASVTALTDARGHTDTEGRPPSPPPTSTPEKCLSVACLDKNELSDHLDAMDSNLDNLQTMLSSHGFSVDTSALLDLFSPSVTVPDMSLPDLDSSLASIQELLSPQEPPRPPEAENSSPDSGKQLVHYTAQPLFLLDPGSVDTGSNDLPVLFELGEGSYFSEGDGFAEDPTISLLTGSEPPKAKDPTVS
# ETV1, sequence (P50549 whole entry): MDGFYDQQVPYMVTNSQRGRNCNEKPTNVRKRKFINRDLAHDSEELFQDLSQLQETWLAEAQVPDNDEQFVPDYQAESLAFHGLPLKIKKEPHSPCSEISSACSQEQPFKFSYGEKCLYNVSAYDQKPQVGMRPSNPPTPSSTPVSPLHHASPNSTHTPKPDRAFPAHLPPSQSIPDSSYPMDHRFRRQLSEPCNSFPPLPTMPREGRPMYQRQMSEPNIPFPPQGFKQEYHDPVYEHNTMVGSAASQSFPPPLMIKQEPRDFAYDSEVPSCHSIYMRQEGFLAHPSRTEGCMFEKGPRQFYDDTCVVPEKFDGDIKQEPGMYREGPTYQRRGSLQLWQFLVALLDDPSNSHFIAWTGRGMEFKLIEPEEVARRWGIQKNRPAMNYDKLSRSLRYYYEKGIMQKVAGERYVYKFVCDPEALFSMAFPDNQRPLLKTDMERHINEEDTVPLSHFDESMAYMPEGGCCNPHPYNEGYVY
# CRX, sequence (O43186 whole entry): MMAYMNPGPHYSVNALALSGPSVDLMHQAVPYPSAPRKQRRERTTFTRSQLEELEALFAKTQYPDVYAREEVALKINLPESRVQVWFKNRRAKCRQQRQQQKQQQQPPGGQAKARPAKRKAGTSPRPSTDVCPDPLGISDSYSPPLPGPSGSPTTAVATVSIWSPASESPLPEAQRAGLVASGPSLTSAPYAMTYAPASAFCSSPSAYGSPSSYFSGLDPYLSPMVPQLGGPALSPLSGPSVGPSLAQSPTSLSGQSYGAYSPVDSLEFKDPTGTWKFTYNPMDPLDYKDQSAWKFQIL
# ETV6, sequence (P41212 whole entry): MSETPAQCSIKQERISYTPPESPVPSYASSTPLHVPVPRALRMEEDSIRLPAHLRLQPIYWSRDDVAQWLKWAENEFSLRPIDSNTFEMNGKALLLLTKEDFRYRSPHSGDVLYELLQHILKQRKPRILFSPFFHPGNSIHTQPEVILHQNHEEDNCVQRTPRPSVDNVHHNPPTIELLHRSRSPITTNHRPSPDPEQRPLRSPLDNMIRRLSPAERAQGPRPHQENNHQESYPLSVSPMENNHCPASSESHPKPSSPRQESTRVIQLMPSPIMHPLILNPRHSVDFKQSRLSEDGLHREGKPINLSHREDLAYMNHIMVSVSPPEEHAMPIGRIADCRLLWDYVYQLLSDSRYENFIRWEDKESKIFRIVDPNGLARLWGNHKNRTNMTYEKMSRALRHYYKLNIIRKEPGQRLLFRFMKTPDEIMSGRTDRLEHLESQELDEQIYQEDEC
sequence,measurement,setting,value
AACGAA,binding signal,[1],"1.15 fold enrichment (6-mer frequency, TF over GST control)"
same,binding signal,[2],"1.22 fold enrichment (6-mer frequency, TF over GST control)"
same,binding signal,[3],"1.33 fold enrichment (6-mer frequency, TF over GST control)"
same,binding signal,[4],"1.2 fold enrichment (6-mer frequency, TF over GST control)"
same,binding signal,[5],"1.1 fold enrichment (6-mer frequency, TF over GST control)"
same,binding signal,[6],"1.13 fold enrichment (6-mer frequency, TF over GST control)"
same,binding signal,[7],"1.11 fold enrichment (6-mer frequency, TF over GST control)"
same,binding signal,[8],"1.19 fold enrichment (6-mer frequency, TF over GST control)"
same,binding signal,[9],"1.08 fold enrichment (6-mer frequency, TF over GST control)"
same,binding signal,[10],"1.09 fold enrichment (6-mer frequency, TF over GST control)"
same,binding signal,[11],"1.12 fold enrichment (6-mer frequency, TF over GST control)"
same,binding signal,[12],"1.16 fold enrichment (6-mer frequency, TF over GST control)"
same,binding signal,[13],"1.18 fold enrichment (6-mer frequency, TF over GST control)"
same,binding signal,[14],"1.1 fold enrichment (6-mer frequency, TF over GST control)"
same,binding signal,[15],"1.25 fold enrichment (6-mer frequency, TF over GST control)"
same,binding signal,[16],"1.09 fold enrichment (6-mer frequency, TF over GST control)"
same,binding signal,[17],"1.11 fold enrichment (6-mer frequency, TF over GST control)"
same,binding signal,[18],"1.17 fold enrichment (6-mer frequency, TF over GST control)"
